Data: PubChem BioAssay (NCI)
Compounds without any hit were thinned out: in the full panel of roughly 83,000, 20% have a hit.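 In brief: 96-well plates, 48 h treatment, single concentration, percent growth endpoint.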 A number with no mark means an inactive call. Activity calls are given as the source filed them. How the source made its calls: active means growth percent below 10; inactive means the rest.

How the values were obtained:
Test in all cases: NCI-60 one-dose screen, 48 h (100 = growth as untreated, 0 = no growth, -100 = all killed)
Settings in all cases: 10 µM unless noted
[1] = system: NCI-H23 lung
[2] = system: NCI-H226 lung
[3] = system: NCI-H322M lung
[4] = system: HOP-62 NSCLC
[5] = system: NCI-H460 lung
[6] = system: HOP-92 NSCLC
[7] = system: NCI-H522 lung
[8] = system: A549/ATCC NSCLC
[9] = system: 786-0 renal
[10] = system: COLO 205 colon
[11] = system: DU-145 prostate
[12] = system: K-562 leukemia
[13] = system: MALME-3M melanoma
[14] = system: MDA-MB-231 breast
[15] = system: RXF 393 renal
[16] = system: SF-268 CNS
[17] = system: SF-295 CNS
[18] = system: SF-539 CNS
[19] = system: UACC-257 melanoma
[20] = system: M14 melanoma

Compound | growth [1] | growth [2] [%] | growth [3] | growth [4] | growth [5] | growth [6] | growth [7] | growth [8] [%] | growth [9] | growth [10] | growth [11] | growth [12] | growth [13] | growth [14] | growth [15] | growth [16] | growth [17] | growth [18] | growth [19] | growth [20]
NC(=O)c1c(NC(=O)c2cccs2)sc2c1CCC(=O)C2 | 20.4% | 82.9 | 77.2% | 84.6% | 87.5% | 36.7% | -0.894% (active) | 84.8 | 76% | 34.2% | 80.3% | 10.3% | 67% | 26.1% | 46.4% | 30.3% | 86.9% | -3.38% (active) | 63.7% | 26.1%
O=C(CCCCCNC(=O)c1cc(=O)c(O)co1)Nc1ccccc1 | 99.1% | 105 | 97.2% | 115% | 111% | 99.8% | 90.9% | 97.6 | 97.5% | 120% | 103% | 95.2% | 102% | 101% | 109% | 91.8% | 97.4% | 101% | 93.8% | 96.3%
CC(C)(C)n1cc(-c2ccnc(NCCCNS(=O)(=O)c3cccc4ccccc34)c2)c(-c2cccc(F)c2)n1 | 68.3% | 85.6 | 92.9% | 92.2% | 73.3% | 46.8% | 80.5% | 73.4 | 71.2% | 68.8% | 89.4% | 30.8% | 113% | 80.6% | 76.8% | 85.2% | 63.9% | 72.4% | 94.4% | 73.3%
CCN1C(=O)N(CC)C2C1NN=c1s/c(=C3\C(=O)N(CCC(C)C)c4ccccc43)c(=O)n12 (stereo not given) | 30.8% | 56.3 | 52.1% | 38.9% | 5.57% (active) | 40.4% | 1.9% (active) | 14.2 | 29.1% | 12.3% | 7.36% (active) | 11.6% | 51.3% | 5.92% (active) | 33.2% | 50.8% | 8.08% (active) | -15.2% (active) | 65% | 13.5%
CCNc1nc(O)c(/C=C2\C=Nc3ncccc32)s1 | -7.87% (active) | 10.8 | 5.83% (active) | -26.5% (active) | 2.41% (active) | 4.42% (active) | -28.6% (active) | 11.1 | 3.02% (active) | -33.3% (active) | 9.93% (active) | 26.3% | -6.17% (active) | 10.7% | -39.3% (active) | -5.81% (active) | 4.95% (active) | -64.2% (active) | -15.9% (active) | 0.692% (active)
COc1ccc(/C=C/C(=O)c2cc3c(N)c(C(=O)Nc4cccc(Cl)c4C)sc3nc2C)cc1 | 19.8% | 34.8 | 33.1% | 20.7% | 0.238% (active) | 39.2% | -8.5% (active) | 17.6 | 4.44% (active) | -28.9% (active) | 7.29% (active) | 13% | 45.8% | -12.3% (active) | -17.3% (active) | 11.7% | 13.1% | -40.6% (active) | 63% | -6.38% (active)
CN1CCN(Cc2ccc(NC(=O)c3cncc(C#Cc4cnc(N)c5ccc(F)cc45)c3)cc2C(F)(F)F)CC1 | 30.1% | 28.2 | 23.5% | 7.94% (active) | -15.9% (active) | -6.92% (active) | -81.1% (active) | 24.4 | -76.8% (active) | -25.7% (active) | 4.11% (active) | -63.7% (active) | -17.2% (active) | -58.2% (active) | -3.82% (active) | 29.6% | 28.2% | -3.72% (active) | 47.5% | -0.651% (active)
COc1ccc2[nH]cc(-c3nc(-c4c[nH]c5c(Cl)nccc45)cs3)c2c1 | 54.1% | 40.3 | 72.2% | 61.2% | -3.62% (active) | 56.2% | 25.8% | 28.6 | 9.87% (active) | 42.2% | 32.6% | 19.3% | 65.8% | 31.7% | 37.7% | 73% | 11.9% | 34.9% | -48.3% (active) | -26% (active)
